# Results from PubChem BioAssay (Tox21).
# “And” between values parts separate entries of the source, which are not always exact repeats. Identical values can stand only once. Results filed as inconclusive are left out. The source made the active and inactive calls. Calls come from the whole dose curve; as a rule, active = well fitted inhibition curve with a large enough effect in the repeat runs; inconclusive = weak or mixed curves; inactive = no such curve, though single readings can be large or run the other way.
# Molecular target: Cytochrome P450 2C9 (Homo sapiens) (UniProt P11712)
# Sequence (P11712 whole entry, looked up): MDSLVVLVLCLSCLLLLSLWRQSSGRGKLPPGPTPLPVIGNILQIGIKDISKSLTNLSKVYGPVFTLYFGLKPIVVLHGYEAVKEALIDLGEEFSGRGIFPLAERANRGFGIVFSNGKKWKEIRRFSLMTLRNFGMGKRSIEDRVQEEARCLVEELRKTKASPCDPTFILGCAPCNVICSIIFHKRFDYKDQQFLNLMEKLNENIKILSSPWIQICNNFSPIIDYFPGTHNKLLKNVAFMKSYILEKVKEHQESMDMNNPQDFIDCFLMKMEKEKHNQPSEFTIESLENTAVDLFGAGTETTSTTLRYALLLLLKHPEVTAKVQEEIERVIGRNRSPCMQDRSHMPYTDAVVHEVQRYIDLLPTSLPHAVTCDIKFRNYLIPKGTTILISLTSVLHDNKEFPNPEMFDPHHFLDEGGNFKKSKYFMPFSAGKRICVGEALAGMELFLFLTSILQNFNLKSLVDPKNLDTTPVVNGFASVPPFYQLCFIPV
# Assay: Cytochrome P450 Family 2 Subfamily C Member 9 (CYP2C9) small molecule antagonists: luciferase reporter qHTS assay (AID 1671198); note: nearly all actives have a fitted effect of over 50% in size
# Details: P450-Glo CYP2C9 enzyme assay, luciferin luminescence; series mostly up to 115 µM; activity change, negative = inhibition: at the top concentration
# Text: U.S. Tox21 Program National Center for Advancing Translational Sciences [NCATS] U.S. Environmental Protection Agency [EPA] National Institutes of Environmental Health Sciences [NIEHS] National Toxicology Program [NTP] U.S. Food and Drug Administration [FDA] Tox21 Assay Overview: Cytochrome P450 (CYP) enzymes are membrane-bound hemeproteins that play a key role in metabolism of drugs and xenobiotics. Evaluation of the effect of chemicals on CYP isozymes is useful to minimize the adverse drug reactions and toxicities in drug development process. Tox21 chemicals were tested for their effect on CYP enzyme activities by using P450-Glo (TM) screening systems (Promega Corporation, Madison, WI). These systems provide a luminescent method containing proluciferin substrates and are converted to luciferin products by CYP isozymes. The luciferin products formed are detected with a luciferin detection reagent, and the amount of light produced is proportional to CYP activity. P450-Glo (TM) CYP2C9 screening system (Catalog. No. V9790) was used to detect the compounds that interfere in CYP2C9 activity.
# Tox21 Assay Protocol Summary: Two ul of enzyme-substrate mix was dispensed into medium binding white/solid 1536-well plates (Greiner Bio-One North America Inc., Monroe, NC) using a BioRaptr Flying Reagent Dispenser (FRD, Beckman Coulter, Brea, CA). […] The assay plates were incubated at room temperature for 10 min. Then 2 ul of NADPH regeneration solution was added to each well of the assay plates using an FRD and incubated at 37C for 1 h. The reaction was stopped by adding 4 ul of detection reagent using an FRD and after 20 min incubation at room temperature the luminescence signal was measured using a ViewLux plate reader (Perkin Elmer, Shelton, CT). Data were expressed as relative luminescence units.
# % is set by controls: 0 for no effect and ±100 for the full control effect; potency is the fitted concentration of half-maximal effect.
SMILES,Potency,"activity change, negative = inhibition"
CC1(CN2CCC(n3c(=O)[nH]c4ccccc43)CC2)OCc2ccccc2-n2cccc21 (stereo not given),13.8 µM (active),
COC(=O)CS,,-1.65% (inactive)
Cc1ccccc1S,45.2 µM (active),
CCC(OCCCOC)OC(C)=O (stereo not given),,-14.1% (inactive)
C/C=C\C/C=C/CCCCCCCCOC(C)=O,12.6 µM (active),
CC(CO)CO,,9.25% (inactive)
CN1CCCC(CC2c3ccccc3Sc3ccccc32)C1 (stereo not given),,0.327% [at 53 µM] (inactive)
C=C(C)C(=O)OCCCCCCCCCCCCC,,-18.9% (inactive)
OCCOCC#CCOCCO,,-0.915% (inactive)
O=C(OCC(O)CO)c1ccccc1Nc1ccnc2cc(Cl)ccc12 (stereo not given),15.5 µM (active),
CCc1ccccc1,,0.0708% (inactive)
CCCCC(CC)CN (stereo not given),,-9.05% (inactive)
CC(=O)c1cc2ccccc2s1,,13.3% [at 53 µM] (inactive)
CC(C)(O)c1ccc(CNC(=O)c2cccnc2Oc2ccc3nonc3c2)cc1,25.2 µM (active),
CCCCC(CC)COP(=O)(O)O (stereo not given),40.6 µM (active),
O=C1c2ccccc2C(=O)N1CCc1noc(-c2ccc(CN3CCCCCC3)s2)n1,20.6 µM (active),
CN(C)CCN1C(=O)c2ccccc2N(C)c2ccccc21,,3.68% [at 53 µM] (inactive)
O=c1cc(-c2ccccc2)oc2ccc3ccccc3c12,3.17 µM (active),
CC(=O)N/N=C/c1ccc([N+](=O)[O-])o1,,-12.5% [at 53 µM] (inactive)
CCOC(=O)c1ccc(C#Cc2ccc3c(c2)C(C)(C)CCS3)nc1,,-18.5% [at 53 µM] (inactive)

SMILES,Potency,"activity change, negative = inhibition"
CC(=O)OCC[N+](C)(C)C,,-38.5% [at 53 µM] (inactive)
CCCC(=O)C(=O)O,,-3.71% (inactive)
O=C(O)c1ccc(OCCCOc2ccc(C(=O)O)cc2)cc1,,-15.2% [at 53 µM] (inactive)
C/C=C(/C(=C/C)c1ccc(O)cc1)c1ccc(O)cc1,17.4 µM (active),
C[C@@H]1CC(=O)NN=C1c1ccc(NN=C(C#N)C#N)cc1,1.38 µM (active) and 1.23 µM (active),
CO[C@]1(NC(=O)CSC(F)F)C(=O)N2C(C(=O)O)=C(CSc3nnnn3CCO)CO[C@H]21,,-1.53% [at 53 µM] (inactive)
COc1cc(C(=O)NCCCCCC(=O)O)cc(OC)c1OC,,-1.64% [at 53 µM] (inactive)
COC(=O)C1=C(C)NC(C)=C(C(=O)O[C@@H]2CCCN(Cc3ccccc3)C2)[C@@H]1c1cccc([N+](=O)[O-])c1,0.871 µM (active),
CCCCCC#CC(=O)OC,63.3 µM (active),
CC1(C)O[C@@H]2C[C@H]3[C@@H]4C[C@H](F)C5=CC(=O)C=C[C@]5(C)[C@H]4[C@@H](O)C[C@]3(C)[C@]2(C(=O)CO)O1,,-14.2% [at 53 µM] (inactive)
CCC(C)(C)OC,,-9.76% (inactive)
CCC(C)COC(=O)CC(C)C (stereo not given),71 µM (active),
O=C1Cc2ccccc2N1c1c(Cl)cccc1Cl,35.6 µM (active),
CC(C)=CC(=O)C=C(C)C,,-16.6% (inactive)
O=C(/C=C/c1ccccc1)OCCc1ccccc1,25.2 µM (active),
CCn1cc(C(=O)O)c(=O)c2cc(F)c(N3CCNCC3)cc21,,7.8% [at 53 µM] (inactive)
Oc1ccc(Cl)c2cccnc12,,-7.72% [at 53 µM] (inactive)
C=C1C[C@@]23CC[C@H]4[C@@](C)(CCC[C@@]4(C)C(=O)O[C@@H]4O[C@H](CO)[C@@H](O)[C@H](O)[C@H]4O)[C@@H]2CC[C@]1(O[C@@H]1O[C@H](CO)[C@@H](O)[C@H](O[C@@H]2O[C@H](CO)[C@@H](O)[C@H](O)[C@H]2O)[C@H]1O[C@@H]1O[C@H](CO)[C@@H](O)[C@H](O)[C@H]1O)C3,,7.68% (inactive)
CCCCCCCCN,,0.962% (inactive)
CN1C(=O)N(c2ccccc2Br)Cc2cnc(Nc3ccc4c(c3)OCC(CO)O4)nc21 (stereo not given),11.2 µM (active),
